Laboratory results: PubChem BioAssay (EPA / NIEHS)
Activity calls are given as the source filed them. The calls were made as follows: active = hit-call score of the fitted dose curve at least 0.9, where 1 is the maximum; inactive = score below 0.9.

How the values were obtained:
[1] = ATG_GRE_CIS: Attagene CIS-FACTORIAL HepG2 Assay for human Glucocorticoid Response Elements (GRE) (AID 2282947); details: HepG2 GRE cis-reporter, Attagene multiplex mRNA; actives raise or lower the signal
Outline: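 HepG2, transient cis-reporter transfection, 24 h. Reporter mRNA: RT-PCR then CE, fluorescence. Fit both directions vs DMSO.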

[2] = ATG_ISRE_CIS: Attagene CIS-FACTORIAL HepG2 Assay for human Interferon Regulatory Factor 1 (IRF1) binding to an Interferon-Stimulated Response Element (ISRE) (AID 2282948); details: HepG2 ISRE cis-reporter (Attagene), mRNA transcription readout; actives raise or lower the signal
Outline: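 Read-out: fluorescent RT-PCR products resolved by capillary electrophoresis, reporting endogenous transcription factor activity via ISRE-driven reporter mRNA in transfected HepG2 cells dosed for 24 h; gain or loss fitted relative to DMSO.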

[3] = ATG_M_32_CIS: Attagene CIS-FACTORIAL HepG2 Assay for M32 Transcription Factor (Internal Marker) (AID 2282949); details: HepG2 Attagene cis-factorial M32 reporter, mRNA; actives raise or lower the signal;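 also: background control marker of the multiplexed CIS panel rather than a real target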
Outline: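 Transient MRTU transfection of HepG2; 24 h compound treatment; TriZol RNA, oligo(dT) RT, reporter PCR, 6-FAM primer extension, HpaI cut, CE. Gain/loss of signal vs DMSO.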

[4] = ATG_M_06_CIS: Attagene CIS-FACTORIAL HepG2 Assay for M06 Transcription Factor (Internal Marker) (AID 2282950); details: HepG2 Attagene CIS-FACTORIAL M06 internal marker reporter; actives raise or lower the signal
Outline: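 Terse: HepG2, transient MRTU transfection (FuGene 6), 24 h dosing; total RNA, oligo(dT) RT, PCR, FAM label, HpaI cut, capillary electrophoresis; bidirectional fit vs DMSO baseline; background-control endpoint.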

[5] = molecular target: Hypoxia-inducible factor 1-alpha (Homo sapiens) (UniProt Q16665); test: ATG_HIF1a_CIS: Attagene CIS-FACTORIAL HepG2 Assay for human Hypoxia Inducible Factor 1 (HIF1A) (AID 2282951); details: HepG2 Attagene cis-factorial HIF1a reporter transcription; actives raise or lower the signal
Outline: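 After 24 h chemical exposure of reporter-transfected HepG2 cells, reporter cDNA was PCR-amplified, labelled by 6-FAM primer extension (2 min 95 C, 20 s 68 C, 10 min 72 C), HpaI-cut (2 h, 37 C) and analysed by CE.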

[6] = molecular target: Hepatocyte nuclear factor 6 (Homo sapiens) (UniProt Q9UBC0); test: ATG_HNF6_CIS: Attagene CIS-FACTORIAL HepG2 Assay for human Hepatocyte Nuclear Factor 6 (HNF6) (AID 2282952); details: HepG2 Attagene cis-factorial HNF6 reporter transcription; actives raise or lower the signal
Outline: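 Twenty-four-hour chemical treatment of reporter-transfected HepG2 cells precedes RNA isolation, DNase-treated reverse transcription and PCR of reporter sequences. Labelled fragments are sized by capillary electrophoresis and fitted bidirectionally versus DMSO.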

[7] = molecular target: Heat shock factor protein 1 (Homo sapiens) (UniProt Q00613); test: ATG_HSE_CIS: Attagene CIS-FACTORIAL HepG2 Assay for human Heat Shock Transcription Factor 1 (HSE) (AID 2282953); details: HepG2 HSE cis-reporter, Attagene RNA transcription; actives raise or lower the signal
Outline: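 Read-out: fluorescence of reporter-specific RT-PCR fragments separated by capillary electrophoresis. HepG2 carrying transfected cis-element reporter units; 24 h dosing; activity fitted in both directions relative to DMSO baseline.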

[8] = ATG_MRE_CIS: Attagene CIS-FACTORIAL HepG2 Assay for human Metal Responsive Element (MRE) (AID 2282954); details: HepG2 MRE cis-reporter transcription, Attagene multiplex; actives raise or lower the signal
Outline: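 Readout: capillary electrophoresis of 6-FAM-labelled, HpaI-digested RT-PCR reporter products. System: HepG2 cells carrying transient multiplexed cis reporters, dosed 24 h. Analysis: bidirectional fit, DMSO baseline.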

[9] = ATG_PBREM_CIS: Attagene CIS-FACTORIAL HepG2 Assay for human Phenobarbital-responsive Enhancer Module (PBREM) (AID 2282955); details: HepG2 PBREM cis-reporter, Attagene multiplexed transcription; actives raise or lower the signal
Outline: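 Measures endogenous factor action on a phenobarbital-responsive enhancer module. HepG2 transiently carrying cis reporters, 24 h treatment, mRNA read-out by RT-PCR plus capillary electrophoresis.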

[10] = molecular target: Paired box protein Pax-6 (Homo sapiens) (UniProt P26367); test: ATG_Pax6_CIS: Attagene CIS-FACTORIAL HepG2 Assay for human Paired Box 6 (PAX6) (AID 2282956); details: HepG2 CIS-FACTORIAL PAX6 reporter transcription, RNA readout; actives raise or lower the signal
Outline: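 Readout: reporter transcript fluorescence after RT-PCR and capillary electrophoresis. Cells: HepG2, transiently transfected with cis-regulated MRTUs. Exposure 24 h. Gain or loss of signal fitted bidirectionally relative to DMSO.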

[11] = ATG_PXRE_CIS: Attagene CIS-FACTORIAL HepG2 Assay for human Pregnane X Receptor Element (PXRE) (AID 2282957); details: HepG2 Attagene CIS-FACTORIAL PXRE reporter, mRNA; actives raise or lower the signal
Outline: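 Bidirectional activity, baselined to DMSO, derived from reporter mRNA fluorescence (RT-PCR plus capillary electrophoresis) in HepG2 cells bearing cis-promoter reporter units, 24 h exposure.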

[12] = ATG_PPRE_CIS: Attagene CIS-FACTORIAL HepG2 Assay for human Peroxisome Proliferator-activated Response Element (PPRE) (AID 2282958); details: HepG2 PPRE cis-element reporter, Attagene transcription factor profiling; actives raise or lower the signal
Outline: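 PPRE activity in HepG2: transient cis-reporter transfection, 24 h compound incubation, reporter mRNA by RT-PCR and CE fluorescence; gain/loss fitted against DMSO.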

[13] = ATG_RORE_CIS: Attagene CIS-FACTORIAL HepG2 Assay for human RAR-related Orphan Receptor Element (RORE) (AID 2282959); details: HepG2 Attagene cis-factorial RORE reporter, mRNA; actives raise or lower the signal
Outline: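 A 24-hour exposure of transfected HepG2 hepatoma cells precedes RNA isolation and reporter RT-PCR. Labeled products are digested with HpaI and resolved by capillary electrophoresis, with gain or loss of signal scored relative to DMSO.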

[14] = ATG_Sox_CIS: Attagene CIS-FACTORIAL HepG2 Assay for human SRY-box transcription factor (SOX) (AID 2282960); details: HepG2 Attagene cis-factorial SOX reporter, mRNA; actives raise or lower the signal
Outline: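 HepG2, cis reporter units, 24 h exposure. Reporter mRNA: RT-PCR → FAM labelling → HpaI → CE fluorescence. Bidirectional fit vs DMSO.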

[15] = molecular target: Transcription factor Sp1 (Homo sapiens) (UniProt P08047); test: ATG_Sp1_CIS: Attagene CIS-FACTORIAL HepG2 Assay for human Specificity Protein 1 (Sp1) (AID 2282961); details: HepG2 Sp1 cis-reporter transcription, actives raise or lower the signal
Outline: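 Liver-derived HepG2 cells, cis-element reporter library, 24 h treatment; RNA isolated, cDNA amplified with reporter-specific primers, FAM-labeled fragments sized on capillary analyzer. DMSO baseline, bidirectional curve fit.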

[16] = ATG_SREBP_CIS: Attagene CIS-FACTORIAL HepG2 Assay for human Sterol Regulatory Element Binding (SREBP) (AID 2282962); details: HepG2 Attagene cis-factorial SREBP reporter, mRNA; actives raise or lower the signal
Outline: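 Readout: fluorescent reporter-transcript peaks resolved by capillary electrophoresis after RT-PCR. Cells were human HepG2 carrying transfected cis-promoter reporter constructs, dosed for 24 h. Gain or loss of signal was fitted against DMSO controls.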

[17] = molecular target: Signal transducer and activator of transcription 3 (Homo sapiens) (UniProt P40763); test: ATG_STAT3_CIS: Attagene CIS-FACTORIAL HepG2 Assay for human Signal Transducer and Activator of Transcription 3 (STAT3) (AID 2282963); details: HepG2, Attagene cis-factorial STAT3 reporter transcription; actives raise or lower the signal
Outline: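 Uses human liver HepG2 transiently carrying cis-regulated reporter transcription units. Following 24 h dosing, reporter mRNA induction was detected by RT-PCR and capillary electrophoresis, analysed bidirectionally versus DMSO.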

[18] = ATG_TA_CIS: Attagene CIS-FACTORIAL HepG2 Assay for human TA Basal Promoter (AID 2282964); details: HepG2 Attagene CIS-factorial TA basal promoter reporter; actives raise or lower the signal
Outline: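 Transfected HepG2, 24 h compound exposure; RNA → RT-PCR → FAM primer extension → HpaI cut → CE fluorescence. Gain/loss-of-signal fitted against DMSO negative control. Background-control readout.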

[19] = ATG_TCF_b_cat_CIS: Attagene CIS-FACTORIAL HepG2 Assay for human T-Cell-Factor with beta-catenin (TCF/b-cat) (AID 2282965); details: HepG2 TCF/beta-catenin cis-reporter transcription, actives raise or lower the signal
Outline: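 In this cis-format system, transfected HepG2 cells report endogenous transcription factor activity. Readout after 24 h exposure is reporter transcript abundance from RT-PCR and capillary electrophoresis, analysed for gain or loss of signal versus DMSO.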

[20] = molecular target: Bile acid receptor (Homo sapiens) (UniProt Q96RI1); test: ATG_IR1_CIS: Attagene CIS-FACTORIAL HepG2 Assay for human Nuclear Receptor Subfamily 1 Group H Member 4 (NR1H4), IR1 submotif (AID 2282946); details: IR1 reporter transcription, actives raise or lower the signal
Outline: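 Readout: reporter transcript levels by RT-PCR with fluorescent capillary electrophoresis, from HepG2 cells transiently transfected with multiplexed cis-regulated reporters and dosed 24 h. Gain- or loss-of-signal fitted versus DMSO negative control.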

Sequence of Hypoxia-inducible factor 1-alpha (Homo sapiens) (Q16665 whole entry, looked up): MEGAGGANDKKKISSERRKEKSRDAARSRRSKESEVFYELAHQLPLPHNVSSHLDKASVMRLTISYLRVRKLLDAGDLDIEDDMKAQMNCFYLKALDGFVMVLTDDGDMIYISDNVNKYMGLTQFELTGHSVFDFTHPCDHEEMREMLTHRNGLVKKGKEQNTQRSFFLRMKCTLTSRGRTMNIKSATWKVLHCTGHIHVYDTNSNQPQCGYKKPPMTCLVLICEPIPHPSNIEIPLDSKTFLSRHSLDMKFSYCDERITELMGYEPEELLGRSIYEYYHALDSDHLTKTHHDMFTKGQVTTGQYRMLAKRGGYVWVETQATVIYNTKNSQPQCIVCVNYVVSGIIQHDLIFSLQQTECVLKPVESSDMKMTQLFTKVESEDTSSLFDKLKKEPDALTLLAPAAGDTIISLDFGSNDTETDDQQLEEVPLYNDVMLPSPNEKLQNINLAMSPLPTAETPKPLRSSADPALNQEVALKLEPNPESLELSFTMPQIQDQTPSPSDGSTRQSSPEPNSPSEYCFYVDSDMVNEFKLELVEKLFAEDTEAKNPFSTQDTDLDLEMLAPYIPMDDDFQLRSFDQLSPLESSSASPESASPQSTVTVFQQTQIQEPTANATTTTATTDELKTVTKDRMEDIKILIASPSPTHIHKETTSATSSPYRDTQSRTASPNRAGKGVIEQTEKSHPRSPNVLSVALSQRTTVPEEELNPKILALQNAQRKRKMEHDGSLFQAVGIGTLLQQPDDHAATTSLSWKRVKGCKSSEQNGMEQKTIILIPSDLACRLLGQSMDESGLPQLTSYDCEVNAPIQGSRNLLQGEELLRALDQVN
Sequence of Paired box protein Pax-6 (Homo sapiens) (P26367 whole entry, looked up): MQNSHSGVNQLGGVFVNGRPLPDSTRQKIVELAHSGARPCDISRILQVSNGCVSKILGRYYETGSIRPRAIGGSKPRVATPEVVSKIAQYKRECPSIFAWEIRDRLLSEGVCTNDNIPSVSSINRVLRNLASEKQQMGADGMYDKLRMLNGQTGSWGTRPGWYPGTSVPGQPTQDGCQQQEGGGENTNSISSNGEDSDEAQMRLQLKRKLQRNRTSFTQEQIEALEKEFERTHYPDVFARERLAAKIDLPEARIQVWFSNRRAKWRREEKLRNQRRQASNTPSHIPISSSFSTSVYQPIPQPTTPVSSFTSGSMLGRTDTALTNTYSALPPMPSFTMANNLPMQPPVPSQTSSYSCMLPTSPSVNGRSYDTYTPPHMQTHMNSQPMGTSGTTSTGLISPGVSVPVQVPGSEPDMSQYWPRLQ
Sequence of Heat shock factor protein 1 (Homo sapiens) (Q00613 whole entry, looked up, the tested form may be a part): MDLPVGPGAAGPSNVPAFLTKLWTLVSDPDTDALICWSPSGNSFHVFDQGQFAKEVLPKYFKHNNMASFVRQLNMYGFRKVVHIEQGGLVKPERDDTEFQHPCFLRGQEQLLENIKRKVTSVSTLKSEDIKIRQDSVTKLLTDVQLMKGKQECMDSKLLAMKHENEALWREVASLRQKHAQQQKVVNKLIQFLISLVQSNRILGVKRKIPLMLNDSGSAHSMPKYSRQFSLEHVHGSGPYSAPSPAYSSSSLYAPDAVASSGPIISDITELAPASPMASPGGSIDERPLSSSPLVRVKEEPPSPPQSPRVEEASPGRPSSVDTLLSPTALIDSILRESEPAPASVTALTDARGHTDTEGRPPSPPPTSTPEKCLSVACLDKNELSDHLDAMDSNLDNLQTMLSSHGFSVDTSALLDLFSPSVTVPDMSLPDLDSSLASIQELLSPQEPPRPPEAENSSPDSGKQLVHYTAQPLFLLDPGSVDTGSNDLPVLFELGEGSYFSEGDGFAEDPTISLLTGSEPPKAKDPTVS
Sequence of Signal transducer and activator of transcription 3 (Homo sapiens) (P40763 whole entry, looked up): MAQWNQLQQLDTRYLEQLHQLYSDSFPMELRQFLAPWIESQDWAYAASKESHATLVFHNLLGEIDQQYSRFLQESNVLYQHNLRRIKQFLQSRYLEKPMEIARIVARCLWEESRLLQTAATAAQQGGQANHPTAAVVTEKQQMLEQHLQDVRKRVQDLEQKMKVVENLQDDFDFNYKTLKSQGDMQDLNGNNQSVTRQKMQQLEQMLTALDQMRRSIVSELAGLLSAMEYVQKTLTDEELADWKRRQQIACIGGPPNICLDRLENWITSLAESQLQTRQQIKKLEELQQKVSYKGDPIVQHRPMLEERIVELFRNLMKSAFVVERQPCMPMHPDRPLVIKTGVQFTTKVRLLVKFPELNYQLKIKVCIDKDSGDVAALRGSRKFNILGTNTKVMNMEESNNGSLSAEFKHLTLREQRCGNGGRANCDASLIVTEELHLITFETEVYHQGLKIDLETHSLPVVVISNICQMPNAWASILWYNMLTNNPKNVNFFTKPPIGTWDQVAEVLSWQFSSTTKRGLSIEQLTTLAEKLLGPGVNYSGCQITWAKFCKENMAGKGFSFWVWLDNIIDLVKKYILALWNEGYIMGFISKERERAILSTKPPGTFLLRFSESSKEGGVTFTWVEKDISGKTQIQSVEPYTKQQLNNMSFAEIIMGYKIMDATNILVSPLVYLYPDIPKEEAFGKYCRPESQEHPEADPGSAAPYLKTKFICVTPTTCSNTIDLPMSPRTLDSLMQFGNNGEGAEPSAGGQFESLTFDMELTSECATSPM
Sequence of Hepatocyte nuclear factor 6 (Homo sapiens) (Q9UBC0 whole entry, looked up, the tested form may be a part): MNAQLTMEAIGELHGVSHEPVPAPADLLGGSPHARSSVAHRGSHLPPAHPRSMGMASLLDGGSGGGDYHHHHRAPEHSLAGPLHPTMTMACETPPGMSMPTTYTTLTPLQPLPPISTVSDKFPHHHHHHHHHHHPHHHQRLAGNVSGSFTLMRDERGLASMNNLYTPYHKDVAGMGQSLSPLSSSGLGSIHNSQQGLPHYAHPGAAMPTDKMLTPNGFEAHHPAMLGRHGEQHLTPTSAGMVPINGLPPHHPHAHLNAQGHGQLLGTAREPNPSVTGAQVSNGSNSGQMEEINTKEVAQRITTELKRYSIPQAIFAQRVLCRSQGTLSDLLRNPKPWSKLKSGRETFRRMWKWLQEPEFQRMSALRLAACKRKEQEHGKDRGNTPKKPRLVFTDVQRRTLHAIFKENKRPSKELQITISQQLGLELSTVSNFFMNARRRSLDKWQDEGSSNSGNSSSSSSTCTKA
Sequence of Transcription factor Sp1 (Homo sapiens) (P08047 whole entry, looked up, the tested form may be a part): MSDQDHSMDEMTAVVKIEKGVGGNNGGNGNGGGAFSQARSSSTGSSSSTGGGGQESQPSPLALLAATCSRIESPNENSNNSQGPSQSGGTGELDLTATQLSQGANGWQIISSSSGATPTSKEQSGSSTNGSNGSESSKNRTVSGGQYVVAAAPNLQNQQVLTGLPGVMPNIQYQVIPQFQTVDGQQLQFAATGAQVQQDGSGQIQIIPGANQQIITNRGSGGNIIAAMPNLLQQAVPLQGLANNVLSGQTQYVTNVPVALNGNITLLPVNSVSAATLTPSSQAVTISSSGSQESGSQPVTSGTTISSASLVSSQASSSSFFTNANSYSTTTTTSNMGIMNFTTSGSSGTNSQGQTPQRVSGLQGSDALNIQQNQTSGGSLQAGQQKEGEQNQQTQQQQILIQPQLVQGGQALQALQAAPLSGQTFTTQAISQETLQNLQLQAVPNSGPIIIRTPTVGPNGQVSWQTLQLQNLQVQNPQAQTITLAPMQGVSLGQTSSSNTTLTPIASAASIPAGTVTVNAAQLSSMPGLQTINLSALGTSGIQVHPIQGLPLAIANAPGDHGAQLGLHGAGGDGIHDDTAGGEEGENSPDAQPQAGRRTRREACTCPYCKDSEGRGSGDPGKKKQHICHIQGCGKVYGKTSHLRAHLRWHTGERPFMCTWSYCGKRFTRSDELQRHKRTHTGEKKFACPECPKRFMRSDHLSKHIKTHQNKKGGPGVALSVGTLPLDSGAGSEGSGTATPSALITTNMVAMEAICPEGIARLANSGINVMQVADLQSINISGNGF
Sequence of Bile acid receptor (Homo sapiens) (Q96RI1 whole entry, looked up): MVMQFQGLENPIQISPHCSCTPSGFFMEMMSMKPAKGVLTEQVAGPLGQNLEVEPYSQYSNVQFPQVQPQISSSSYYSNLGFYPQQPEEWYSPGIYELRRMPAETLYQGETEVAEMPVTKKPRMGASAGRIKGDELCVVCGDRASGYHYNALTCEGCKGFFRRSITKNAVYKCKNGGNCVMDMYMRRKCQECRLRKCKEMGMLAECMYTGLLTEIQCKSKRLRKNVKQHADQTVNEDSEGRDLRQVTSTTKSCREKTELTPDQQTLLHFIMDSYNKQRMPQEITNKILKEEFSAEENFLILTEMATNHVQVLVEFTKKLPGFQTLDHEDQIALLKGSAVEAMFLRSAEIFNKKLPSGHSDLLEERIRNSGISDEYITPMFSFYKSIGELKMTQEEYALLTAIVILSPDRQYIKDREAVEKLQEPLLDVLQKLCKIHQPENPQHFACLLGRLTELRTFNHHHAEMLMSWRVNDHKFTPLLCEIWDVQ

CCc1cc(C(C)(C)C)c(O)c(C(C)(C)C)c1
outcome [1]: inactive
outcome [2]: inactive
outcome [3]: inactive
outcome [4]: inactive
outcome [5]: inactive
outcome [6]: inactive
outcome [7]: inactive
outcome [8]: inactive
outcome [9]: inactive
outcome [10]: inactive
AC50 [11]: 8.94 µM (active)
outcome [12]: inactive
outcome [13]: inactive
outcome [14]: inactive
AC50 [15]: 33.4 µM (active)
AC50 [16]: 59.9 µM (active)
outcome [17]: inactive
outcome [18]: inactive

C=CC(=O)OCCCC
outcome [1]: inactive
outcome [2]: inactive
outcome [3]: inactive
outcome [4]: inactive
outcome [5]: inactive
outcome [6]: inactive
outcome [7]: inactive
outcome [8]: inactive
outcome [9]: inactive
outcome [10]: inactive
outcome [11]: inactive
outcome [13]: inactive
outcome [14]: inactive
outcome [15]: inactive
outcome [16]: inactive
outcome [17]: inactive
outcome [18]: inactive
outcome [19]: inactive

O=Cc1ccccc1S(=O)(=O)O
outcome [1]: inactive
outcome [2]: inactive
outcome [3]: inactive
outcome [4]: inactive
outcome [5]: inactive
outcome [6]: inactive
outcome [7]: inactive
outcome [8]: inactive
outcome [9]: inactive
outcome [10]: inactive
outcome [11]: inactive
outcome [12]: inactive
outcome [14]: inactive
outcome [15]: inactive
outcome [16]: inactive
outcome [17]: inactive
outcome [18]: inactive

C=CC(C)C#N (stereo not given)
outcome [1]: inactive
outcome [2]: inactive
outcome [3]: inactive
outcome [4]: inactive
outcome [5]: inactive
outcome [6]: inactive
outcome [7]: inactive
outcome [8]: inactive
outcome [9]: inactive
outcome [10]: inactive
outcome [11]: inactive
outcome [12]: inactive
outcome [13]: inactive
outcome [14]: inactive
outcome [15]: inactive
outcome [16]: inactive
outcome [17]: inactive
outcome [18]: inactive
outcome [19]: inactive

CCOC(=O)COC(=O)c1cc(Oc2ccc(C(F)(F)F)cc2Cl)ccc1[N+](=O)[O-]
outcome [20]: inactive
outcome [3]: inactive
outcome [4]: inactive
outcome [7]: inactive
outcome [8]: inactive
outcome [10]: inactive
AC50 [11]: 9.9 µM (active)
AC50 [12]: 12.4 µM (active)
AC50 [13]: 34.3 µM (active)
outcome [14]: inactive
outcome [15]: inactive
outcome [16]: inactive
outcome [17]: inactive
outcome [18]: inactive
outcome [19]: inactive

CC1(C)CCC[C@]2(C)[C@H]3CCO[C@]3(C)CC[C@@H]12
outcome [1]: inactive
outcome [2]: inactive
outcome [3]: inactive
outcome [4]: inactive
outcome [5]: inactive
outcome [6]: inactive
AC50 [7]: 178 µM (active)
outcome [8]: inactive
outcome [9]: inactive
outcome [10]: inactive
AC50 [11]: 7.46 µM (active)
outcome [12]: inactive
AC50 [13]: 100 µM (active)
outcome [14]: inactive
outcome [15]: inactive
AC50 [16]: 145 µM (active)
outcome [17]: inactive
outcome [18]: inactive
outcome [19]: inactive

CCCCCCCCSCCO
outcome [1]: inactive
outcome [2]: inactive
outcome [3]: inactive
outcome [4]: inactive
outcome [5]: inactive
outcome [6]: inactive
outcome [7]: inactive
AC50 [8]: 153 µM (active)
outcome [9]: inactive
outcome [10]: inactive
AC50 [11]: 25 µM (active)
outcome [12]: inactive
outcome [13]: inactive
outcome [14]: inactive
outcome [15]: inactive
outcome [16]: inactive
outcome [17]: inactive
outcome [18]: inactive
outcome [19]: inactive
